The structures appear in SMILES notation. Unmarked numbers belong to inactive results. How the calls were made is not given here.

The assay is described as follows: circadian clock period modulators, cell-based, LOPAC library, luminescence reporter (AID 2774).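 Further: values are relative to mean of DMSO wells on each plate.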 Particulars: circadian reporter cells, at 7 µM, actives lie on both sides.
For the compound `NC(=NCc1ccc(Cl)c(Cl)c1)NC(=O)c1nc(Cl)c(N)nc1N`, the period change was 0.175 h.
Turning to `CCCCN1CCC(COC(=O)c2cc(Cl)c(N)c3c2OCCO3)CC1`, the period change was -0.095 h.
Then `CC(N)=NCCC[C@H](N)C(=O)O`, with 0.025 h.
Next, `CCCn1c(=O)c2[nH]c(-c3ccc(OCC(=O)Nc4ccc(C#N)cc4)cc3)nc2n(CCC)c1=O`: 0.13 h; `CCNC(=O)C1OC(n2cnc3c(NCc4ccccc4)ncnc32)C(O)C1O` (stereo not given): 0.1 h.

The values are drawn from PubChem BioAssay.
